This note sets out measurements from PubChem BioAssay (Tox21).

Molecules are shown by their SMILES. A number with no mark means an inactive call. Records with an inconclusive call do not appear. Activity calls are given as the source filed them. Unless noted, calls come from the whole dose curve.

The nature of assay [1]: Nuclear factor erythroid 2-related factor 2/antioxidant responsive element (Nrf2/ARE) small molecule agonists: qHTS cell viability counter screen in human keratinocytes (AID 1919968; active = well fitted curve in the direction sought with a large enough effect in the repeat runs; an effect the other way counts as inactive or inconclusive; note: nearly all actives have a fitted effect of over 55% in size; note: potency is the fitted concentration of half-maximal effect). Summed up: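 CellTiter-Fluor fluorescence, read 1 h after reagent, gave viability in the same wells as the ARE-luciferase assay. KeratinoSens cells (1,500/well) had 23 h compound exposure at 37 C/5% CO2 following 5 h plating.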
In general terms: qHTS replaces the single test concentration by a dilution series.

A short description of assay [2]: Nuclear factor erythroid 2-related factor 2/antioxidant responsive element (Nrf2/ARE) small molecule agonists: luciferase reporter gene qHTS assay in human keratinocytes (AID 1919969). Note: nearly all actives have a fitted effect of over 35% in size.
Assay [3] addresses KiSS-1 receptor (Homo sapiens) (UniProt Q969F8). Put plainly: Human kisspeptin (KISS1R) small molecule agonists, calcium flux assay in KISS1R-HEK293 cells (AID 1920064; active = well fitted curve in the direction sought with a large enough effect in the repeat runs; an effect the other way counts as inactive or inconclusive). Put shortly:
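Agonist mode: intracellular calcium rise tracked at 1 s intervals over 3 min (480/540 nm) immediately after compound addition to dye-loaded KISS1R-HEK293 stable cells. Each compound tested at 15 concentrations in triplicate.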
A general note: Calcium flux is commonly read through the fluorescence of an indicator in the cells.

A short description of assay [4]: G protein-coupled receptor (GPCR) small molecule agonists, calcium flux assay: HEK293 wild type cell line counter screen (AID 1920065). Summed up:
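Calcium flux counter screen: compound added in agonist mode at 15 concentrations in triplicate to dye-loaded parental HEK293 cells. Fluorescence (480/540) read kinetically for 3 min; ATP served as positive control.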

A short description of assay [5]: p53 small molecule agonists, cell-based qHTS assay with human liver microsomes: qHTS cell viability counter screen (AID 1963579). Note: nearly all actives have a fitted effect of over 45% in size. Summed up: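 Metabolically activated exposure: compounds, human liver microsomes and NADPH (0.5 mg/mL final apiece) were added to p53RE-bla cells seeded 5 h earlier, left 16 h at 37 C, and then assessed for viability by CellTiter-Glo luminescence.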

Assay [6] is described as follows: p53 small molecule agonists, cell-based qHTS assay with rat liver microsomes: qHTS cell viability counter screen (AID 1963580). Note: nearly all actives have a fitted effect of over 45% in size. Put shortly: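 Cytotoxicity counter screen: intracellular ATP measured by CellTiter-Glo luminescence in the same wells as the beta-lactamase reporter read, on HCT-116 p53RE-bla cells exposed 16 h at 37 C to compounds with rat liver microsomes and NADPH, each 0.5 mg/mL final.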

Assay [7] is described as follows: p53 small molecule agonists, cell-based qHTS assay: qHTS cell viability counter screen (AID 1963581). Note: nearly all actives have a fitted effect of over 45% in size. Summed up:
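Counter screen read by CellTiter-Glo luminescence (ATP content, 30 min at room temperature), run in the same wells as the beta-lactamase reporter read. HCT-116 p53RE-bla cells saw compounds for 16 h at 37 C.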

The target in assay [8] is 5-hydroxytryptamine receptor 2A (Homo sapiens) (UniProt P28223). Put plainly: 5-hydroxytryptamine receptor 2A (HTR2A) small molecule antagonists, cell-based qHTS assay (AID 1963586). Note: nearly all actives have a fitted effect of over 45% in size. Note: potency is the fitted concentration of half-maximal effect. Summed up: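 CHO cells stably expressing human HTR2A were plated for 18 h at 37 C, then loaded with calcium dye for 1 h. Compounds were preincubated 5 min at room temperature before DOI (4 nM solution) was added. Kinetic fluorescence was read for 3 min.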
Chain of 5-hydroxytryptamine receptor 2A (Homo sapiens) (P28223 whole entry, looked up): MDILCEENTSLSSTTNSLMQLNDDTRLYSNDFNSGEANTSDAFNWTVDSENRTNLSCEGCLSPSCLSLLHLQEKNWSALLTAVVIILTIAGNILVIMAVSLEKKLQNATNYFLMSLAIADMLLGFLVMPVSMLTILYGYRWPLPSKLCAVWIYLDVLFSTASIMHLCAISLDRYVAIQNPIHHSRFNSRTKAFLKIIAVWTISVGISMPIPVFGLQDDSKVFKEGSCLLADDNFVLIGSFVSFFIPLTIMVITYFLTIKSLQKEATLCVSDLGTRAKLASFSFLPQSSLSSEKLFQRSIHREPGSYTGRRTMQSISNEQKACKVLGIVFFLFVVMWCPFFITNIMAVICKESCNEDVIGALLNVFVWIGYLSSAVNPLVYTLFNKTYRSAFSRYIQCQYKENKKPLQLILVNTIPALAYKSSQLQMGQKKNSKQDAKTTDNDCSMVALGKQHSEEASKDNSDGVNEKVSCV

Assay [9] shares this target. Put plainly: 5-hydroxytryptamine receptor 2A (HTR2A) small molecule agonists, cell-based qHTS assay (AID 1963587). Note: nearly all actives have a fitted effect of over 30% in size. Note: potency is the fitted concentration of half-maximal effect. Put shortly:
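CHO cells stably expressing human HTR2A, plated 18 h, loaded with calcium dye 1 h at 37 C. Agonist mode: compounds added and intracellular calcium fluorescence recorded kinetically for 2 min at 1 sec intervals.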

Assay [10] deals with Muscarinic acetylcholine receptor M1 (Homo sapiens) (UniProt P11229). Put plainly: Cholinergic receptor muscarinic 1 (CHRM1) small molecule antagonists, cell-based qHTS assay (AID 1963588). Note: nearly all actives have a fitted effect of over 40% in size. Note: potency is the fitted concentration of half-maximal effect. Put shortly:
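Compounds were tested at 15 concentrations in three independent runs. Dye-loaded CHRM1-CHO cells were exposed 5 min at room temperature before stimulation by acetylcholine added at 50nM. Intracellular calcium was read kinetically on FDSS for 3 min.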

The target is the same in assay [11]. Kind of assay: Cholinergic receptor muscarinic 1 (CHRM1) small molecule agonists, cell-based qHTS assay (AID 1963589). Note: nearly all actives have a fitted effect of over 35% in size. Put shortly:
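Agonist-mode calcium-flux screen: compounds at 15 concentrations, three independent runs, were pin-transferred onto dye-loaded human CHRM1-CHO cells. Fluorescence was then recorded kinetically every second over minutes.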

Assay [12] addresses Beta-2 adrenergic receptor (Homo sapiens) (UniProt P07550). Put plainly: Adrenergic beta2 receptor (ADRB2) small molecule antagonists, cell-based qHTS assay (AID 1963592). Note: series mostly up to about 92 µM; nearly all actives have a fitted effect of over 50% in size. Put shortly: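 Assay format: CHO-ADRB2 cells, 18-20hr seeding at 37C/5% CO2, then compound plus 1nM isoproterenol agonist mix for 0.5hr RT. Homogeneous time-resolved fluorescence cAMP detection after 1hr, expressed as 665/615 nm ratio.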

A short description of assay [13]: p53 small molecule agonists, cell-based qHTS assay with human liver microsomes (AID 1963577).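 Note: p53 response element beta-lactamase reporter cells with liver microsomes plus NADPH.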 Summed up:
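In this qHTS, p53 response-element beta-lactamase cells receive test compound together with a microsome/NADPH activating system (0.5 mg/mL final each) and are incubated 16 h at 37 C before LiveBLAzer fluorescence detection.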

Assay [14] addresses D(2) dopamine receptor (Homo sapiens) (UniProt P14416). Kind of assay: Dopamine D2 receptor (DRD2) small molecule agonists, cell-based qHTS assay (AID 1963594). Note: nearly all actives have a fitted effect of over 35% in size. Put shortly:
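HEK293 cells stably expressing human DRD2, pre-treated with PDE inhibitor Ro20-1724 (0.1 mM final) and compound 10 min at room temperature, then stimulated with NKH477 (200nM […]) for 30 min. cAMP read by HTRF (665/620 nm).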

Assay [15] is described as follows: p53 small molecule agonists, cell-based qHTS assay with rat liver microsomes (AID 1963578). Summed up:
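Agonist mode in p53RE-bla reporter cells, with compounds co-incubated 16 h at 37 C alongside 0.5 mg/mL rat liver microsomes and 0.5 mg/mL NADPH (final), followed by a 2 h LiveBLAzer detection step.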

Assay [16] in a line: p53 small molecule agonists, cell-based qHTS assay (AID 1963582; active = well fitted activation curve with a large enough effect in the signal ratio in the repeat runs, not every such curve was filed as active; the % refers to the signal ratio). Summed up: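 Read-out is beta-lactamase FRET fluorescence after 2 h at room temperature with LiveBLAzer B/G substrate. p53 response element-bla cells were treated 16 h at 37 C with compounds in DMSO, added 5 h after seeding.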
In assay [17] the target is D(2) dopamine receptor (Homo sapiens) (UniProt P14416). Kind of assay: Dopamine D2 receptor (DRD2) small molecule antagonists, cell-based qHTS assay (AID 1963595; active = well fitted inhibition curve with a large enough effect in the signal ratio in the repeat runs, with a control signal flat; the % refers to the signal ratio). Put shortly:
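Readout: HTRF cAMP, cAMP-d2 competing with cellular cAMP for anti-cAMP cryptate, read after 1 h. Cells: DRD2-HEK293. Conditions: 0.1 mM Ro20-1724, 12 nM quinpirole, 200 nM NKH477, 30 min RT.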

A short description of assay [18]: cAMP Responsive Elements (CRE) small molecule agonists, cell-based qHTS assay (AID 1963590). Summed up:
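Agonist mode: compound added to CRE-bla HEK 293T cells (2,000/well, 18 h after plating) for 3 h at 37 C/5% CO2. Reporter activity detected via FRET beta-lactamase substrate, 2 h room-temperature loading.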

The nature of assay [19]: cAMP Responsive Elements (CRE) small molecule antagonists, cell-based qHTS assay (AID 1963591; active = well fitted inhibition curve with a large enough effect in the signal ratio in the repeat runs, not every such curve was filed as active; the % refers to the signal ratio). Summed up:
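Antagonist mode: compounds are added alongside the adenylyl cyclase activator NKH477 (0.25 uM final) to CRE-bla HEK293T cells for 3 h. LiveBLAzer FRET substrate, 2 h at room temperature, reports bla expression.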
% is set by controls: 0 for no effect and ±100 for the full control effect.

Chain of KiSS-1 receptor (Homo sapiens) (Q969F8 whole entry, looked up): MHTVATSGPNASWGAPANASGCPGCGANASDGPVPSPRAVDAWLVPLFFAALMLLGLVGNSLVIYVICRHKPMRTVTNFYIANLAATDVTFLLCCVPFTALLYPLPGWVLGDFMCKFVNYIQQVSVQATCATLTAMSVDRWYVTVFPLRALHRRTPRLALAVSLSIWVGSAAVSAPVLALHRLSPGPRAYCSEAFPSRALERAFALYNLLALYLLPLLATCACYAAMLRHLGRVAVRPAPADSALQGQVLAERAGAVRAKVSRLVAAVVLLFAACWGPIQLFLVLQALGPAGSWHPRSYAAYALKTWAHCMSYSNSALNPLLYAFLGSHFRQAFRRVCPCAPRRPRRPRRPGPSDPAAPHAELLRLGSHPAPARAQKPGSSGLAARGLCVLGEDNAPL
Chain of D(2) dopamine receptor (Homo sapiens) (P14416 whole entry, looked up): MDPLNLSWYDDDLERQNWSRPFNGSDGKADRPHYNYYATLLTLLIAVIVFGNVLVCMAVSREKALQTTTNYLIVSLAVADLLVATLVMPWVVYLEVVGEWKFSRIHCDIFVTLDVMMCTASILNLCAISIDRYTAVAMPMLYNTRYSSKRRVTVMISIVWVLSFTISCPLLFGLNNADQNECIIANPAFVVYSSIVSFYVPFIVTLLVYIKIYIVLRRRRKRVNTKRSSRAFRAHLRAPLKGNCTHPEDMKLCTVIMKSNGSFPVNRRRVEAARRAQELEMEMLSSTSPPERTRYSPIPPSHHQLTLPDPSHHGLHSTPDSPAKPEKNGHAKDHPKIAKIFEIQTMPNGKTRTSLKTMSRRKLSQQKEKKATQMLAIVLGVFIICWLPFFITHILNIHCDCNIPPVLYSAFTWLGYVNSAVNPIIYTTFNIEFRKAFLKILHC
Chain of Muscarinic acetylcholine receptor M1 (Homo sapiens) (P11229 whole entry, looked up): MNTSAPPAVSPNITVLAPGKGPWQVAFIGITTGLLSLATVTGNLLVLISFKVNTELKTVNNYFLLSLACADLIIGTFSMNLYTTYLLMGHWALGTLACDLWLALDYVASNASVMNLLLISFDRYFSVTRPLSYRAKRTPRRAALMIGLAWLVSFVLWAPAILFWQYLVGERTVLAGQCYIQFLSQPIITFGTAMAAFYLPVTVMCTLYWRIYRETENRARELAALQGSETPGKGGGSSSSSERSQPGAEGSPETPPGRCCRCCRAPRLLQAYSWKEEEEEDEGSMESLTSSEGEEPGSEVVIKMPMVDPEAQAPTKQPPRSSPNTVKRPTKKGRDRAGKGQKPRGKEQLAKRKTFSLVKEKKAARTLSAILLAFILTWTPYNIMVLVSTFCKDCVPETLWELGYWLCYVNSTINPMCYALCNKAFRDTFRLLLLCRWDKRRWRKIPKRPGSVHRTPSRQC
Chain of Beta-2 adrenergic receptor (Homo sapiens) (P07550 whole entry, looked up): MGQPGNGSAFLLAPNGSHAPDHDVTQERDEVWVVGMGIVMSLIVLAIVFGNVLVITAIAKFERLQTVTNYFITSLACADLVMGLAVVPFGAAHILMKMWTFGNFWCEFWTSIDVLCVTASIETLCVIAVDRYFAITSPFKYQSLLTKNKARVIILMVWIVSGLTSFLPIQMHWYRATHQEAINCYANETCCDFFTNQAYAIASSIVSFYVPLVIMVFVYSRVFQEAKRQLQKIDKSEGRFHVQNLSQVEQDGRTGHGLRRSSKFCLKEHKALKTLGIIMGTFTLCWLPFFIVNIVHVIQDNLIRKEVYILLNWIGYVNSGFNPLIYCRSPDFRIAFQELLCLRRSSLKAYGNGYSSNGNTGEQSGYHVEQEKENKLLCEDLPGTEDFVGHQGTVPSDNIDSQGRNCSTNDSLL

Consider `C[C@@H](Oc1ccc(Cl)cc1Cl)C(=O)O`, for which the Potency result in [1], in assay [2], in [3], in [4], in [5] and in [6] was “inactive” each time. For the same compound, the Potency entry in assay [7], in assay [8], in assay [9], in assay [10], in [11] and in assay [12] was “inactive” throughout.
In the case of `COC12CC[C@@]3(C[C@@H]1C(C)(O)C(C)(C)C)[C@H]1Cc4ccc(O)c5c4[C@@]3(CCN1CC1CC1)[C@H]2O5` (stereo partly drawn), the Potency was 30.4 µM (active) in [1] and 33.2 µM (active) in assay [10]. For the same compound, the Potency entry in [2], in [3], in assay [4], in [13], in assay [7] and in [14] was “inactive” in each case.
With `COc1cc(Cl)c(OC)cc1Cl`, the Potency result in assay [1], in [2], in [3], in [4], in [13] and in assay [15] was “inactive” in each case. Besides, the Potency entry in assay [6], in assay [16], in [8], in [9], in [10] and in assay [11] was “inactive” each time. The Potency result in assay [12] and in [17] was “inactive” each time.
Regarding `CC(C)N(C(=O)COc1nnc(C(F)(F)F)s1)c1ccc(F)cc1`, the Potency entry in assay [1], in [2], in [3], in assay [4], in [15] and in assay [5] was “inactive” in each case. Also, the Potency result in assay [6], in assay [7], in [16], in assay [8], in assay [9] and in assay [10] was “inactive” each time. For the same compound, the Potency result in assay [11], in assay [18], in [12], in assay [14] and in assay [17] was “inactive” in each case.
With `Cc1ccc2c(c1)C1CN(C)CCC1N2` (stereo not drawn), the activity change, negative = cytotoxicity in assay [1] is -10.1% [at 19 µM]; in [5], -1.76% [at 13.5 µM]; in assay [6] it was -8.73% [at 13.5 µM]. Further, the activity, positive = activation in [2] is -3.42% [at 19 µM]. The activation in assay [3] is -0.319% [at 15.8 µM]; in [4] it was -0.508% [at 11.8 µM]; in [13], 3.07% [at 13.5 µM]; in assay [15], -0.463% [at 13.6 µM]; in assay [16], 0% [at 13.5 µM]; in assay [11] it was -0.313% [at 15.8 µM]. Besides, the values for the activation in [18] and in assay [14] were -1.75% [at 19 µM] and -2.85% [at 19 µM], respectively. For the same compound, the Potency in [9] is 0.165 µM (active). Besides, the activity change, negative = inhibition in [19] was -7.6% [at 18.9 µM]; in assay [12] it was -2.7% [at 19 µM].
As for `CC1(C)CCC(Cc2ccc(Cl)cc2)C1(O)Cn1cncn1` (stereo not drawn), the Potency result in assay [1], in [2], in [3], in assay [4], in [6] and in [7] was “inactive” throughout. The Potency entry in assay [10], in [11] and in assay [14] was “inactive” each time. The Potency is 16.8 µM (active) in assay [8] and 49 µM (active) in assay [9].
For `COc1ccc2[nH]cc(CCN(C(C)C)C(C)C)c2c1`, the Potency result in assay [1], in assay [2], in [3], in [4], in assay [13] and in [15] was “inactive” throughout. The Potency entry in assay [6], in assay [16], in assay [10], in [11], in [18] and in assay [12] was “inactive” each time. For the same compound, the Potency entry in assay [14] and in assay [17] was “inactive” each time.
As to `O=C(O)C(Br)CBr` (stereo not drawn), the Potency entry in assay [1], in assay [2], in [3], in assay [4], in assay [13] and in assay [15] was “inactive” throughout. Besides, the Potency entry in assay [5], in assay [7], in assay [16], in [8], in assay [9] and in [10] was “inactive” throughout. In addition, the Potency result in assay [11], in assay [18], in [12], in assay [14] and in assay [17] was “inactive” in each case.
